From PubChem BioAssay
UCHL1 block: blocks human UCHL1 ubiquitin-rhodamine cleavage; purified UCHL1, Ub-rhodamine cleavage fluorescence; AID 1645859; inhibition, % at 20 µM; actives 0.2% (n = 47,000); P09936
USP10 inh: blocks human USP10 ubiquitin-rhodamine cleavage; inhibition, % at 20 µM; AID 1645856; purified USP10, Ub-rhodamine fluorescence, 60 min; actives 1.1% (n = 47,000); Q14694
USP7 block: human USP7 deubiquitinase inhibition; purified USP7, Ub-rhodamine cleavage fluorescence; inhibition, % at 20 µM; actives 0.3% (n = 47,000)
USP8 inh: blocks human USP8 ubiquitin-rhodamine cleavage; P40818; purified USP8, Ub-rhodamine cleavage fluorescence, 30 min; inhibition, % at 20 µM; actives 4.2% (n = 47,000); AID 1645853
Hits are given with their value. Only some compounds are listed: those with a hit (about 4.6% of all), similar ones and a draw of the others. Cut-off read from the data, not from the text of the source: active = inhibition above about 30%; inactive = the rest.

For Cc1ccc2[nH]c(=O)c(-c3noc(CCC(=O)NC4CCCC4)n3)cc2c1 the results were UCHL1 block inactive, USP10 inh inactive, USP7 block inactive and USP8 inh inactive.
`Cc1ccc2nc3c(cc(C(=O)Nc4ccc5c(c4)OCCO5)n3C)c(=O)n2c1` gave UCHL1 block inactive, USP10 inh inactive, USP7 block inactive and USP8 inh inactive.
Cc1c(NC(=O)Cc2cccs2)cccc1-n1cnnn1 was read as UCHL1 block inactive, USP10 inh inactive, USP7 block inactive and USP8 inh 50.7.
`Cc1ccc([N+](=O)[O-])cc1S(=O)(=O)Nc1cc2sc(=O)oc2c2ccccc12` gave UCHL1 block inactive, USP10 inh 37, USP7 block inactive and USP8 inh 89.
For O=C(COC(=O)C(Cc1c[nH]c2ccccc12)NC(=O)c1ccccc1Cl)Nc1ccc([N+](=O)[O-])cc1C(F)(F)F (configuration not stated) the results were UCHL1 block inactive, USP10 inh 32.2, USP7 block inactive and USP8 inh 56.8.
For Cc1nc2c(c(=O)c3ccccc3n2C)c(=O)n1Cc1ccco1 the results were UCHL1 block inactive, USP10 inh inactive, USP7 block inactive and USP8 inh inactive.
For Cc1nn(-c2ccc(Cl)cc2)c2[nH]c(=O)c(CNCc3ccc4c(c3)OCO4)cc12 the results were UCHL1 block inactive, USP10 inh inactive, USP7 block inactive and USP8 inh 81.
For O=C(CCc1nc2sc3c(c2c(=O)[nH]1)CCCCC3)NCc1ccc2c(c1)OCO2 the results were UCHL1 block inactive, USP10 inh inactive, USP7 block inactive and USP8 inh inactive.
Screening CC(=O)c1ccccc1Nc1ccc2c(C(F)(F)F)cc(C(F)(F)F)nc2n1 returned UCHL1 block inactive, USP10 inh inactive, USP7 block inactive and USP8 inh inactive.
COc1ccccc1NC(=O)Cn1cc(C(=O)c2ccc(C)cc2)c(=O)c2cc(Cl)ccc21 was read as UCHL1 block inactive, USP10 inh 31, USP7 block inactive and USP8 inh inactive.
O=C1CC(C(=O)NCCc2ccccc2)n2c(nc3ccccc32)N1 (configuration not stated) was read as UCHL1 block inactive, USP10 inh inactive, USP7 block inactive and USP8 inh 43.4.
`COc1cccc(NC(=O)N2CCN(Cc3nnnn3-c3ccccc3)CC2)c1OC` gave UCHL1 block inactive, USP10 inh inactive, USP7 block inactive and USP8 inh inactive.
For Cn1c(NC(=O)c2ccc(Cl)cc2)c(-c2ccccn2)c(=O)c2ccccc21 the results were UCHL1 block inactive, USP10 inh inactive, USP7 block inactive and USP8 inh 43.
Screening CCOC(=O)C1=C(COc2ccccc2Br)NC(=O)NC1C (configuration not stated) returned UCHL1 block inactive, USP10 inh inactive, USP7 block inactive and USP8 inh inactive.
For CN(C)C(=O)[C@@]12CCC3(CCN(C(=O)Nc4ccccc4)CC3)[C@@H]1CN(S(C)(=O)=O)C2 the results were UCHL1 block inactive, USP10 inh inactive, USP7 block inactive and USP8 inh inactive.
CC1CCc2c(sc(NC(=O)c3cccc(S(C)(=O)=O)c3)c2C(N)=O)C1 (configuration not stated) was read as UCHL1 block inactive, USP10 inh inactive, USP7 block inactive and USP8 inh 75.4.
Cc1cccc(NC(=O)Nc2nnc(CC(=O)NCc3ccccc3)s2)c1 was read as UCHL1 block inactive, USP10 inh inactive, USP7 block inactive and USP8 inh inactive.
For Cc1nnc(NC(=O)C2CCN(c3ccc(S(N)(=O)=O)cc3[N+](=O)[O-])CC2)o1 the results were UCHL1 block 36.2, USP10 inh 62.0, USP7 block 43.1 and USP8 inh inactive.
c1ccc2c(c1)ccc1nnc(-c3ccc4c(c3)OCO4)n12 was read as UCHL1 block inactive, USP10 inh inactive, USP7 block inactive and USP8 inh inactive.
`COc1ccc(C)cc1NC(=O)C1CC(=O)Nc2nc(SCc3ccccc3)nn21` (configuration not stated) gave UCHL1 block inactive, USP10 inh 33.9, USP7 block inactive and USP8 inh inactive.
Screening Cc1cc(C)c(S(=O)(=O)Nc2cc(C(=O)O)ccc2N2CCN(C)CC2)c(C)c1 returned UCHL1 block inactive, USP10 inh inactive, USP7 block inactive and USP8 inh 77.
`Cc1cccc(C(=O)Nc2cc3c4c(c2)CC(=O)N4CCC3)c1` gave UCHL1 block inactive, USP10 inh inactive, USP7 block inactive and USP8 inh 39.
Screening CCNC(=O)c1ccc(N2CCNCC2)c(NS(=O)(=O)c2cc(C)c(C)cc2C)c1 returned UCHL1 block inactive, USP10 inh inactive, USP7 block inactive and USP8 inh 46.
`CCCCCCCCCCCCCC/C=C/C(O)C(=O)NC(CO[C@@H]1O[C@@H](CO)[C@@H](O)[C@H](O)[C@@H]1O)C(O)/C=C/CC/C=C(\C)CCCCCCCCC` (some centres not stated) gave UCHL1 block inactive, USP10 inh inactive, USP7 block inactive and USP8 inh inactive.
